The chains are these.
B1: ENSMUSG00000061578.929|Ksr2|22:26 (ssRNA)
RNA: GGGAGUUCUACAGUCCGACGAUCGCUUCGAUAUCCGCAUGCUACAAGGGUGUUUAGAGUAGGCACACACGAAGUAUCAAUAAGGUUAUUGAGAUGAGGAUUUAGAAAGAUCCAUGUAUAAAAGGUCUAGAAGGAUGAAGAUCUAAAACAAGAAGACUGCAUGUUAACGCUCCUGCCACUGUUGCCCCUUCCUUUACCCUUGGCAGACAUUGCUAAUCAAUCUCAGCACAGUUUCCAACCACAGUCAUAGAACAUUUGCCACAAAGGCCCUGGAUGUGACUAUAUGUGCUGAGAAGGGAAGGUACUCUUGCGGUCGCACUAGUGUGGAAUUCUCGGGUGUCAAGG
B2: ENSMUSG00000028439.103|Fam219a (ssRNA)
RNA: GGGAGUUCUACAGUCCGACGAUCGCUUCGAUAUCCGCAUGCUAAUACCUAUUUGUGUUUUCCCCUCAUCUCCAGAUGGGAAGCCUGGCAGCGCUGUCCAAAGGGAUACUGUCUCUCCAUUAGAUAACUCCUUCCACUGUCUCCCUCCCCCGCUUUCUUACUUUCUGAGGGUUGGGAAGGUAAGAUGGGCCUUAGAGAGAAGCCAGGUUUGGGGAUGGUAUGACCUGUUCUCACCGGUCUCUAACCAGUGCAUCUGUCUCUCUGCCUCAUCCCCACACCGCCCUGCCACCCCCAGUCUUCUGUCCUCUUGCGGUCGCACUAGUGUGGAAUUCUCGGGUGUCAAGG
B3: ENSMUSG00000028439.89|Fam219a|94:98 (ssRNA)
RNA: GGGAGUUCUACAGUCCGACGAUCGCUUCGAUAUCCGCAUGCUAGGGUUUUGAGAAGAAAAGGAUCCAAGCAAUGGGGGCAGUUCUCACACCUCAGAGCCCCUCUCCCCAAACCCUGUGCCAGCCCAUAUACCUAUUACACAUUUCCCCUCAUCUCCAGAUGGGAAGCCUGGCAGCGCUGUCCAAAGGGAUACUGUCUCUCCAUUAGAUAACUCCUUCCACUGUCUCCCUCCCCCGCUUUCUUACUUUCUGAGGGUUGGGAAGGUAAGAUGGGCCUUAGAGAGAAGCCAGGUUUGGGGAUGGUACUCUUGCGGUCGCACUAGUGUGGAAUUCUCGGGUGUCAAGG
B4: ENSMUSG00000029636.86|Wasf3 (ssRNA)
RNA: GGGAGUUCUACAGUCCGACGAUCGCUUCGAUAUCCGCAUGCUAUUCCUGUUUCUUCCCUUUGCAAAUUGAAUUCCAGGUAGAUAUGGUUGUAGAGGGGAAAGUUUAACAAAUCAGAAUGAAAUGUUUGUCUGUUUGCACACUGGGCCUGGUGGCCUCCAAGGAAAUGUGUACGAUCGUUUGCUUUCUCUAUCUUGGCGCUUGCAACCGAGAGCGGCCAUUUUUAUGAGGGGAGCCCUGUGGGUACUCAUGUGGAAAGUGCCCACUGACUUUGGCAGAUGGAGUUCACUUUCAUGGCUAGCCCUCUCUUGCGGUCGCACUAGUGUGGAAUUCUCGGGUGUCAAGG
B5: ENSMUSG00000061578.638|Ksr2 (ssRNA)
RNA: GGGAGUUCUACAGUCCGACGAUCGCUUCGAUAUCCGCAUGCUAAGGAAUGGUGCUAGCUAGGGUGUGAGCCAAGCCCUUGAGGCUACUGUGAGUUAUGAGAUGUGUCCAACCCUCAGCCCACAGACUGCAUAUGCCCCAGGACAGCUGUGAAGGUGACCCAAUACAAAAUCGUAAACUAACUUAAAACCAUUAAGGGUUUUUGUUUUGUUGUUGUUUGCUGGCUUUUUGUUUUUUGGGUUGGUUUUCUUUUUCUUUCUUUCUUUUUUUUUUUUUUUUCCAACUCAAGUGUGAACUUUGUUGAUCUCUUGCGGUCGCACUAGUGUGGAAUUCUCGGGUGUCAAGG
B6: ENSMUSG00000028439.326|Fam219a (ssRNA)
RNA: GGGAGUUCUACAGUCCGACGAUCGCUUCGAUAUCCGCAUGCUAAGAUCCUAAUUAGAUAAGAAAAUGCCAAGGGAGGCAAGCCAGAGAAAGCAUCUGCAGGGGCCACAGGCCCAUGGUGGCCCCAUCUGAGCCCCCUCUCCCACCCCAGUUCGCAUCCCCACCACUCAUCAUCUGGGCCCCAACGCUAGAACUCCCCCCACCGCAUCCCCACUGGGCUCUUUGACUCACCCUUCUAGAACAUGGGUGCCUCCUCUCUUUAGACUGCUGCCUUUGCCUCUGACUUCCUGUGGGAUUGAGAGCCACUCUUGCGGUCGCACUAGUGUGGAAUUCUCGGGUGUCAAGG
B7: ENSMUSG00000061578.1149|Ksr2 (ssRNA)
RNA: GGGAGUUCUACAGUCCGACGAUCGCUUCGAUAUCCGCAUGCUAAAUGGCCCAGAAUUAUAGAGGACAGAGGAGAAGGUGGGCAUUGCAAGAUGCUGGAGCUUGGAAAGCAUGGUGGAAUUUGAUACACAUGAUCACCAAGCACCACCCGGGGAAGAAACUGGGUCACUGAGUCACUGGGUCACUCUGUUCCCUGAAGGCCCACCAACCACAUCCGCAUCCUACCUAGGGUGGAACUUUGACUGUCCUCGGGUGUCUCUGCUGUAUAUAGGCCAGUCACAAGCCCUUCUAAAAGCCUGCUCUUGCUCUUGCGGUCGCACUAGUGUGGAAUUCUCGGGUGUCAAGG
B8: ENSMUSG00000043670.232|Diras1 (ssRNA)
RNA: GGGAGUUCUACAGUCCGACGAUCGCUUCGAUAUCCGCAUGCUAGUGGUGUGUCUGUAUGGCUCUGUGUUUUCAGGGGUGGGUGACACAGGCCUGUCUGAUGAGCACCAGGUCUGUUCCAGGCUGUGGCAAGCUGGCUCCUGGCUCAGAAGUGACAAAGCUGCAGUACAGAGGCCUCAGUGUGAGGUCAUCACCUCACAGUGGCUACAGACCAGGCUGUGGCCUGAGUGAGCUGGAACCUCUGGGGUGGGGACGAGAAAGAGAGAGGGAGAGAGAGGGGGGAGAGUGAGUGUGUGUGUGUGAAGCUCUUGCGGUCGCACUAGUGUGGAAUUCUCGGGUGUCAAGG

Over roughly 9,900 sequences, “r (bound/input frequency ratio)” has its median near 0.7; the highest 2% begin near 6.5. Many of the other results were omitted from the sample, so the highest values are more common in it than they were.

TDP-43, sequence (Q13148 whole entry): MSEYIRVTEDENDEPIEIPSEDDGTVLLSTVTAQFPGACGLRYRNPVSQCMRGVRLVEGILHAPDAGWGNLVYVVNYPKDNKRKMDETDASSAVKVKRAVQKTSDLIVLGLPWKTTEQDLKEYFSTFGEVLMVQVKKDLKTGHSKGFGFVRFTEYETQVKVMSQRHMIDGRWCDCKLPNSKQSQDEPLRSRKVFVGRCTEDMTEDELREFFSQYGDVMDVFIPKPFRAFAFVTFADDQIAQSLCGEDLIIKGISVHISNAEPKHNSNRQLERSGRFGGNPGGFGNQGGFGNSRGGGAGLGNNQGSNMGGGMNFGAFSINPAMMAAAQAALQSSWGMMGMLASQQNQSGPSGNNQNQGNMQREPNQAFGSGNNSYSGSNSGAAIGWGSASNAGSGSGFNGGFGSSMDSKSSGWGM

The test concerns the target TDP-43 (Homo sapiens, UniProt Q13148 1-414). Briefly: RNA Bind-n-Seq with designed 260-mer pool; 25 mM Tris-HCl, 150 mM KCl, 3 mM MgCl2, BSA (printed 500 mg/mL), 20 units/mL SUPERase IN; pH not stated; 500 nM RNA pool, 1 h, 4 C; TDP-43 5, 50, 500 nM; high values mean tight binding. Conditions: protein: recombinant; tags: SBP (GST cleaved off with PreScission; pGEX-GST-SBP). The procedure, abridged: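 Duplicate measurements used two independent batches of recombinant SBP-tagged TDP-43, which was captured on streptavidin beads at 5, 50 or 500 nM. The beads were incubated with 500 nM of an in vitro-transcribed 260-nt 3′ UTR oligo pool for 1 h at 4 °C in 25 mM Tris-HCl, 150 mM KCl, 3 mM MgCl2, BSA and SUPERase IN. After washing, biotin elution, reverse transcription, PCR amplification and sequencing, binding was expressed as R: each oligo's normalized read abundance in the bound sample over its abundance in input.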
Turning to B1, the binding signal was 1.18 R (bound/input frequency ratio).

For B2, the binding signal is 0.421 R (bound/input frequency ratio).

As for B3, the binding signal was 0.538 R (bound/input frequency ratio).

For B4, the binding signal was 3.02 R (bound/input frequency ratio).

In the case of B5, the binding signal is 0.297 R (bound/input frequency ratio).

With B6, the binding signal is 1.54 R (bound/input frequency ratio).

In the case of B7, the binding signal was 0.863 R (bound/input frequency ratio).

Take B8: the binding signal was 6.45 R (bound/input frequency ratio).

For the origin of these results see paper PMC12864922, “TDP-43 directly inhibits mRNA accumulation in neurites through modulation of mRNA stability”.
